Measurements as given in PubChem BioAssay AID1159580 (chemical genetic matrix, 2015).
Hit rate of the full screen: of about 5,500 compounds, about 2,000 (36%) were called active. Inconclusive results (about 18%) are left out. No stated cut-off is given here; in the data, active means normalized growth mostly below about 0.91 (no sharp cut-off); inconclusive means no clear call, values can overlap the other calls; inactive means mostly above about 0.92. The list shows a part of the results.

Assay: chemical genetic growth profiling, strain panel (AID 1159580);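 further: tested at 20 µM; growth read once vehicle control cultures reached saturation at 30 °C; 1 = growth at the plate median or of vehicle wells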
Conditions: S. cerevisiae deletion strains, growth OD

Measured: normalized growth

O=C(/C=C/c1ccc2c(c1)OCO2)Nc1ccc(Br)cc1
inactive: locus YAR019C, strain CDC15, stronger effect = lower value 0.962 | locus YBL105C, strain PKC1, stronger effect = lower value 0.962 | locus YBR135W, strain CKS1, stronger effect = lower value 0.972 | locus YBR136W, strain MEC1, stronger effect = lower value 0.961 | locus YBR160W, strain CDC28, stronger effect = lower value 0.967 | locus YDL017W, strain CDC7, stronger effect = lower value 0.964 | locus YDL028C, strain MPS1, stronger effect = lower value 0.962 | locus YDL101C, strain DUN1, stronger effect = lower value 0.955 | locus YDL108W, strain KIN28, stronger effect = lower value 0.961 | locus YDL132W, strain cdc53, stronger effect = lower value 0.96 | locus YDL214C, strain PRR2, stronger effect = lower value 0.922 | locus YDR052C, strain DBF4, stronger effect = lower value 0.953 | locus YDR054C, strain cdc34, stronger effect = lower value 0.958 | locus YDR226W, strain ADK1, stronger effect = lower value 0.968 | locus YDR477W, strain SNF1, stronger effect = lower value 0.962 | locus YER123W, strain YCK3, stronger effect = lower value 0.9 | locus YER133W, strain GLC7, stronger effect = lower value 0.976 | locus YFL009W, strain cdc4, stronger effect = lower value 0.954 | locus YFL029C, strain CAK1, stronger effect = lower value 0.962 | locus YFR003C, strain YPI1, stronger effect = lower value 0.957 | locus YFR019W, strain FAB1, stronger effect = lower value 0.987 | locus YFR028C, strain CDC14, stronger effect = lower value 0.955 | locus YGR040W, strain KSS1, stronger effect = lower value 0.95 | locus YGR052W, strain FMP48, stronger effect = lower value 0.909 | locus YGR092W, strain DBF2, stronger effect = lower value 0.767 | locus YHR030C, strain SLT2, stronger effect = lower value 0.86 | locus YHR079C, strain IRE1, stronger effect = lower value 0.872 | locus YHR082C, strain KSP1, stronger effect = lower value 0.965 | locus YHR205W, strain SCH9, stronger effect = lower value 0.791 | locus YIL147C, strain SLN1, stronger effect = lower value 0.962 | locus YJL095W, strain BCK1, stronger effect = lower value 0.77 | locus YJL128C, strain PBS2, stronger effect = lower value 0.918 | locus YJL157C, strain FAR1, stronger effect = lower value 0.974 | locus YJR016C, strain ILV3, stronger effect = lower value 0.958 | locus YJR066W, strain TOR1 (second series), stronger effect = lower value 0.972 | locus YJR066W, strain TOR1, stronger effect = lower value 0.912 | locus YKL048C, strain ELM1, stronger effect = lower value 0.931 | locus YKL067W, strain YNK1, stronger effect = lower value 0.932 | locus YKL101W, strain HSL1, stronger effect = lower value 0.933 | locus YKL193C, strain SDS22, stronger effect = lower value 0.954 | locus YKL203C, strain TOR2, stronger effect = lower value 1.03 | locus YLR133W, strain CKI1, stronger effect = lower value 0.96 | locus YLR403W, strain SFP1, stronger effect = lower value 0.927 | locus YML070W, strain DAK1, stronger effect = lower value 0.9 | locus YMR001C, strain CDC5, stronger effect = lower value 0.957 | locus YMR205C, strain PFK2 (second series), stronger effect = lower value 0.938 | locus YMR277W, strain FCP1, stronger effect = lower value 0.959 | locus YNL006W, strain LST8, stronger effect = lower value 0.974 | locus YNL020C, strain ARK1, stronger effect = lower value 0.955 | locus YNL161W, strain CBK1, stronger effect = lower value 0.971 | locus YNL183C, strain NPR1, stronger effect = lower value 0.889 | locus YNL207W, strain RIO2, stronger effect = lower value 0.953 | locus YNL222W, strain SSU72, stronger effect = lower value 0.966 | locus YNL307C, strain MCK1 (second series), stronger effect = lower value 0.854 | locus YOL078W, strain AVO1, stronger effect = lower value 0.945 | locus YOL136C, strain PFK27, stronger effect = lower value 0.889 | locus YOR061W, strain CKA2, stronger effect = lower value 0.973 | locus YOR119C, strain RIO1, stronger effect = lower value 1.02 | locus YOR231W, strain MKK1, stronger effect = lower value 0.847 | locus YOR329C, strain SCD5, stronger effect = lower value 0.963 | locus YPL031C, strain PHO85, stronger effect = lower value 0.962 | locus YPL153C, strain RAD53, stronger effect = lower value 0.97 | locus YPL204W, strain HRR25, stronger effect = lower value 0.95 | locus YPL209C, strain IPL1, stronger effect = lower value 0.963 | locus YPL256C, strain CLN2, stronger effect = lower value 0.954 | locus YPR025C, strain CCL1, stronger effect = lower value 0.958 | locus YPR106W, strain ISR1, stronger effect = lower value 0.946 | locus YPR111W, strain DBF20, stronger effect = lower value 0.925 | strain NNK1, stronger effect = lower value 0.939 | strain TSCII, stronger effect = lower value 0.968
active: locus YLR113W, strain HOG1, stronger effect = lower value 0.754
